High-throughput results deposited in PubChem by Sanford-Burnham Center for Chemical Genomics.
tim10-1 inh: growth inhibitors of tim10-1 mutant yeast; S. cerevisiae tim10-1 ts strain growth, BacTiter-Glo, 24 h; inhibition, % at 20 µM; 330,000 tested, 2.2% active; AID 463190;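 active means inhibition of at least 40%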;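 further: mutant grown at 25 °C; 0% = DMSO wells with yeast and 100% = wells holding no yeast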
tim23-1 inh: growth inhibitors of tim23-1 mutant yeast; inhibition, % at 20 µM; AID 463212; 330,000 tested, 1.3% active; S. cerevisiae tim23-1 growth, BacTiter-Glo luminescence, 24 h;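 active means growth inhibition of the mutant yeast at or above 50%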;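 further: temperature-sensitive mutant grown at 25 °C; plate controls were DMSO-treated mutant yeast for no effect and medium wells lacking yeast for full effect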
NLRP3 yeast inh: inhibitors of NALP3 inflammasome in yeast | Yeast reconstituted NLRP3/ASC/caspase-1, beta-gal luminescence, 24 h | inhibition, % at 10 µM | 330,000 tested, 0.39% active | AID 2825;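 active means inhibition of 50% or more; inactive means inhibition below 50%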;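 further: plate controls were induced DMSO wells for no effect and uninduced yeast grown without galactose for full effect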
NALP1 yeast inh: NALP1 inhibition | S. cerevisiae NALP1/ASC/caspase-1 growth, X-gal OD620, 72 h | inhibition, % at 10 µM | 280,000 tested, 0.61% active | AID 2071; in the data active means inhibition mostly above about 24%, no sharp cut-off; inactive means mostly below about 32%
TIM10 inh: growth inhibitors of TIM10 yeast strain; S. cerevisiae TIM10 strain growth, BacTiter-Glo luminescence, 24 h; inhibition, % at 10 µM; 330,000 tested, 1.4% active; AID 463195;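 active means inhibition of 40% or more at the single tested concentration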;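 further: wild-type TIM10 isogenic control strain grown at permissive 25 °C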
tim10 confirm: confirmation of TIM10 yeast growth inhibitors; AID 463215; S. cerevisiae tim10 strain growth, BacTiter-Glo luminescence, 24 h; 4,600 tested, 63% active; shares compounds with TIM10 inh; inhibition, % at 10 µM;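 active means inhibition of yeast growth at or above a set limit in either of two replicates at 10 µM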;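 further: this counterscreen used the strain with wild-type TIM10; 0% = yeast with DMSO and 100% = medium wells lacking yeast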
tim23-1 confirm: tim23-1 yeast growth inhibition, confirmed; shares compounds with tim23-1 inh; S. cerevisiae tim23-1 growth, BacTiter-Glo luminescence, 24 h; inhibition, % at 20 µM; 4,400 tested, 83% active;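 active means inhibition above about 39% in either of two replicate wells at 20 µM, limit read from the data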;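 further: temperature-sensitive tim23-1 mutant grown at 25 °C; 0% = DMSO wells with yeast and 100% = medium wells without yeast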
* hit, by the source's call; x = no result shown. Only some compounds are listed: those with a hit (about 4% of all), similar ones and a draw of the others.

SMILES | tim10-1 inh | tim23-1 inh | NLRP3 yeast inh | NALP1 yeast inh | TIM10 inh | tim10 confirm | tim23-1 confirm
CCOc1ccccc1C(=O)NCC(=O)NCC(c1ccco1)N1CCCCC1 (centres undefined) | -4 | 10 | 22 | x | 1 | x | x
COc1ccc(O)c(-c2cc(-c3ccccc3Cl)[nH]n2)c1 | 39 | 81* | -8 | -5 | 50* | 57* | 72*
CC1CN(C(=O)Cn2c(=O)oc3ccccc32)CC(C)O1 (centres undefined) | -5 | -10 | 6 | 22 | -12 | x | x
O/N=C/c1ccccc1OCc1ccc(Cl)cc1 | 23 | 52* | 23 | 8 | 42* | -27 | 59*
COc1ccc(/C=C/C(=O)Nc2cc(C)on2)cc1 | -20 | 2 | 32 | 36 | 2 | x | x
CC(=O)SC(C[N+](=O)[O-])c1cn(C(C)=O)c2ccccc12 (centres undefined) | 27 | 89* | 9 | 12 | 80* | 86* | -76
CCCCCCC1C(C#N)=C(N)OC2=C1C(=O)CC(C)(C)C2 (centres undefined) | 14 | 3 | 12 | 16 | -15 | x | x
O=C(CCl)Nc1ncc(S(=O)(=O)c2ccc([N+](=O)[O-])cc2)s1 | 16 | 32 | 5 | x | 5 | x | x
CC(CN1CCCCC1)OC(=O)/C=C/c1ccccc1 (centres undefined) | -4 | 3 | 10 | 8 | 8 | x | x
Cn1c(CSc2nc3ccc(Br)cc3[nH]2)nc2ccccc21 | 29 | 61* | 23 | 19 | 41* | 28 | 57*
Cc1ccc(-c2cc(-c3n[nH]c(=S)n3C)c3ccccc3n2)cc1 | 36 | 52* | 35 | -6 | 50* | 48* | 59*
COc1cccc(/C=N/n2c(N)nc3ccccc32)c1OC | 10 | 60* | 10 | 5 | 44* | 45* | 38
N/C(=N\OC(=O)c1cc(Br)ccc1Cl)c1ccccn1 | 27 | 62* | -1 | 17 | 45* | 65* | 45*
COc1cccc(NS(=O)(=O)c2ccc(-n3cccn3)cc2)c1 | 20 | 18 | 5 | -8 | 14 | x | x
COc1ccc(Cl)cc1C(=O)O/N=C(\N)c1ccc(Cl)cc1 | 29 | 89* | 12 | 49 | 79* | 83* | 44*
CC(C)(C)c1cc(C(C)(C)C)cc(S(=O)(=O)CCc2ccccn2)c1 | 31 | 59* | 3 | -30 | 51* | 57* | 54*
COC(=O)CNC(=O)Cn1ccc2ccccc2c1=O | 4 | -4 | 14 | 18 | -6 | x | x
Oc1[nH]c2ccc(Br)cc2c1N=Nc1ccc(C(F)(F)F)cn1 | 35 | -6 | 25 | x | 31 | x | x
C=CCS/C(N)=N\N=C\c1c(O)ccc2ccccc12 | 24 | 53* | 27 | -4 | 53* | 42* | 71*
Cc1cccc(NS(=O)(=O)c2cc(C(=O)OC(C)C(=O)NCc3ccc4c(c3)OCO4)ccc2C)c1 (centres undefined) | 8 | 24 | 13 | x | 2 | x | x
c1ccc(-c2noc(CN3CCN(c4ccccc4)CC3)n2)cc1 | 5 | 23 | 2 | 0 | 0 | x | x
CC(C)c1nc2c(c(=O)c3ccccc3n2C)c(=O)n1CCc1ccccc1 | 23 | 59* | 42 | 16 | 38 | x | 38
Cc1cccc(/C(N)=N/OC(=O)c2ccc(F)cc2)c1 | 38 | 70* | 14 | 43 | 73* | 80* | 45*
COc1ccc2c(C(=O)CCl)c[nH]c2c1 | 21 | 53* | -20 | x | 43* | 29 | 51*
CCN1C(=O)/C(=C/c2nc3ccccc3c(=O)n2-c2ccccc2)c2ccccc21 | 25 | 42 | -5 | 27 | 43* | 26 | x
SMILES | tim10-1 inh | tim23-1 inh | NLRP3 yeast inh | NALP1 yeast inh | TIM10 inh | tim10 confirm | tim23-1 confirm
COc1ccc(-c2nnc(Sc3nc4ccccc4o3)c3ccccc23)cc1 | 27 | 52* | 19 | 18 | 42* | 36* | 42*
CN(CC(=O)Nc1ccc(F)cc1)C(=O)COc1ccc(C(=O)c2ccccc2)cc1 | 14 | 15 | 11 | 9 | 16 | x | x
O=C(NNC(=S)NC(=O)c1ccccc1[N+](=O)[O-])c1ccccc1[N+](=O)[O-] | 5 | 1 | 16 | -5 | 16 | x | x
CC(=O)c1ccc(N2CCN(C(=O)c3cc(S(=O)(=O)N4CCOCC4)ccc3C)CC2)cc1 | 10 | 9 | 3 | x | 9 | x | x
Oc1c(CN2CCc3ccccc3C2)cc(Cl)c2cccnc12 | 35 | 56* | 28 | -6 | 43* | 41* | 54*
O=C1c2cccnc2C(Nc2ccccc2Br)N1Cc1ccco1 (centres undefined) | 16 | -7 | 8 | 6 | 16 | x | x
N/C(=N\OC(=O)c1ccc(Cl)cc1[N+](=O)[O-])c1ccccn1 | 7 | 77* | 9 | 6 | 62* | 71* | 71*
Cc1nnc(SCC(=O)NC2CCCCC2)s1 | 10 | 3 | -2 | 3 | 4 | x | x
OC(CCc1ccncc1)COc1ccccc1 (centres undefined) | -2 | 0 | 2 | x | 3 | x | x
COc1ccc(OC)c(C(=O)N2CCC(C(=O)c3ccc(F)cc3)CC2)c1 | 8 | 6 | 35 | 8 | 2 | x | x
O=c1c(-c2ccc3c(c2)OCCO3)coc2cc(O)cc(O)c12 | 35 | 56* | 20 | -1 | 41* | 36* | 49*
N/C(=N\OC(=O)c1ccccc1Br)c1ccc([N+](=O)[O-])cc1 | 27 | 15 | 18 | -8 | 26 | x | x
Cc1nc2ccccc2n1C(=O)c1ccccc1[N+](=O)[O-] | 34 | 50 | 3 | 27 | 50* | 47* | 40*
O=C(Nc1ccc(-c2cn3ccccc3n2)cc1)c1ccco1 | -18 | 59* | 44 | 46 | 44* | 1 | 59*
CCC1(c2ccccc2)ON(c2c(Br)cccc2Br)C1=O (centres undefined) | -52 | 78* | 13 | x | 71* | 56* | -48
Cc1ccc(NC(=S)NCCc2c[nH]c3ccccc23)cc1 | 6 | -54 | 6 | 3 | -17 | x | x
CN(C)c1ccc(NC(=S)NCC2CCCO2)cc1 (centres undefined) | 10 | 7 | 8 | 39 | -2 | x | x
O=C(C#Cc1ccccc1)c1ccco1 | 22 | 61* | -28 | 44* | 56* | 69* | 62*
O=C(/C=C/c1ccccn1)c1cc(Cl)cc(Cl)c1O | 37 | 63* | 3 | 1 | 61* | 53* | 24
CCOC(=O)/C(C#N)=C/c1cc2ccc(C)cc2nc1Cl | 22 | 56* | 15 | 5 | 42* | 7 | 64*
Cc1cc(Cl)n2ncc(-c3ccccc3)c2n1 | 29 | 21 | 22 | 7 | 20 | x | x
CC(C)=CCc1c(O)ccc(C(=O)Cc2ccccc2)c1O | 19 | 67* | 20 | 21 | 41* | 58* | -32
CC(=O)Nc1ccc(NC(=O)C(C)OC(=O)/C=C/c2cnc3ccccc3n2)cc1 (centres undefined) | 4 | -4 | -1 | x | 2 | x | x
Cc1ccc(NC(=O)c2cc(C)n(-c3ccccc3)c2C)cc1 | 34 | 52* | 24 | 42 | 50* | -22 | 58*
COc1cccc2cc(C(=O)NCCc3ccccc3)oc12 | 32 | 62* | 38 | 0 | 50* | 37* | 77*
